Compound activity (PubChem)
Dicer processing: inhibitors of Dicer pre-microRNA processing, primary screen, biochemical, cat-ELCCA, chemiluminescence. Endoribonuclease Dicer (Homo sapiens), Q9UPY3. cat-ELCCA pre-miR-21 Dicer processing; active compounds read high. z-score at 25 µM. 47,000 tested, 6% active; in the data active means z-score above about 3, passing the limit was not always enough;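 further: higher signal means more uncleaved substrate so more Dicer inhibition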
Target sequence (Q9UPY3 whole entry, looked up): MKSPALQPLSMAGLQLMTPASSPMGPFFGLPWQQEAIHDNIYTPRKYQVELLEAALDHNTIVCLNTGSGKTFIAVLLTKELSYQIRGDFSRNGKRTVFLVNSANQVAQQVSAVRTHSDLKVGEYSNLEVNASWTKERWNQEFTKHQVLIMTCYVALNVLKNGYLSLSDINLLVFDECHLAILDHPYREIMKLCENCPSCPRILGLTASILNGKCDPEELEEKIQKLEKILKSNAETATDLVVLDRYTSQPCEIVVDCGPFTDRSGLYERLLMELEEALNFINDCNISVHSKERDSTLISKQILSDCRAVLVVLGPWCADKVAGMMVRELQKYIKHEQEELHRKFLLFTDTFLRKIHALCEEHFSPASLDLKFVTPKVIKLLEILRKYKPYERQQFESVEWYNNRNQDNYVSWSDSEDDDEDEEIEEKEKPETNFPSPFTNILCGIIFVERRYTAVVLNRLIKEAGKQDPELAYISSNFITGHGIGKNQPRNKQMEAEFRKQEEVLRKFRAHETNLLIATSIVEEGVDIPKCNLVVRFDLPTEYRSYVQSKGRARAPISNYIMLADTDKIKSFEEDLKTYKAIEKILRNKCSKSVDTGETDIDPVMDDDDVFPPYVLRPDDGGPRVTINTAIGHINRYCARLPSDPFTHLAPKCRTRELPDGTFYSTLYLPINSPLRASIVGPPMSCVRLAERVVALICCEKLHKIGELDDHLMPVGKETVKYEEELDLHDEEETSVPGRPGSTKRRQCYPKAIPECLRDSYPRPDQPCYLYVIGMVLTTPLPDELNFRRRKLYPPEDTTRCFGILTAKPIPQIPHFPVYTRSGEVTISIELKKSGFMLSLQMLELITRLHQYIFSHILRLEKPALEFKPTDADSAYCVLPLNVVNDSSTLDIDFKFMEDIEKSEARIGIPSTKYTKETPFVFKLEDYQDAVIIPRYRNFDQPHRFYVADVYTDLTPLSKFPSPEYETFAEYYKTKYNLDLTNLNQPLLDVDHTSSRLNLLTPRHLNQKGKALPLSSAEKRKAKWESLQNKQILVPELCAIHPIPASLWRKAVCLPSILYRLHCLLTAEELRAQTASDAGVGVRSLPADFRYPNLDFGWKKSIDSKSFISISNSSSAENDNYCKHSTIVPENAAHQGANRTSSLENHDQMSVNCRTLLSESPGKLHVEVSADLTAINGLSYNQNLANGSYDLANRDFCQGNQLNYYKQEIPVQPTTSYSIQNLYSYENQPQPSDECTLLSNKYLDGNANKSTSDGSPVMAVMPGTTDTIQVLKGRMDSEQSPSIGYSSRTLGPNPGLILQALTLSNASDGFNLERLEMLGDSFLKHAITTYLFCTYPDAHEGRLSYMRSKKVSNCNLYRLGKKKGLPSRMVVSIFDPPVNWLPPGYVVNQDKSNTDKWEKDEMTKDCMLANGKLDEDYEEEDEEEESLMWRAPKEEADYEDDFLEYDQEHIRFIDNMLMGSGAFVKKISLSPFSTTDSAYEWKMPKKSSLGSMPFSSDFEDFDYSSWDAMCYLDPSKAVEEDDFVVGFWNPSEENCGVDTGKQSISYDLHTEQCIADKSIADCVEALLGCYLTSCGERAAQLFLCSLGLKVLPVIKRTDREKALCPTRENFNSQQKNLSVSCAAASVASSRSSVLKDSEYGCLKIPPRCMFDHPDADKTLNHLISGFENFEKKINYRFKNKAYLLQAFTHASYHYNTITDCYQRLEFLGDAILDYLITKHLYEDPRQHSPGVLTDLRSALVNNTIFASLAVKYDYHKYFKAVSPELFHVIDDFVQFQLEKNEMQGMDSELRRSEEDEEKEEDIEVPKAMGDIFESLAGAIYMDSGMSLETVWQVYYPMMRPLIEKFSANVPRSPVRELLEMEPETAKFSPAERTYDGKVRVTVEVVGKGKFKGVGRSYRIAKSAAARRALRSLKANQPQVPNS
Large screens that a line does not name were inactive. This is one part of a sample in which hits are shown more often than they occur.

CCOC(=O)c1cnn(-c2ccccc2)c1NC(=O)CN1CCOCC1	none
Cc1nc(N2CCN(Cc3ccc4c(c3)OCO4)CC2)[nH]c(=O)c1C	Dicer processing 3.2
CCCN(CCC)C1=C(C(=O)c2ccccc2)N(CC(N)=O)S(=O)(=O)c2ccccc21	Dicer processing 3.5
NC(=S)Nc1ccc(C(F)(F)F)cc1	none
COc1ccc2c(c1OC)C(=O)OC2Nc1ccc(S(N)(=O)=O)cc1 (configuration not stated)	none
COc1ccc(C2CC(C(F)(F)F)n3ncc(C(=O)NCC4CCCO4)c3N2)cc1OC (configuration not stated)	none
O=S(=O)(c1ccccc1)N(Cc1ccc(Cl)cc1)c1ncc(C(F)(F)F)cc1Cl	none
O=C1ON(c2ccccc2)C(c2ccc3c(c2)OCO3)N1c1ccccc1 (configuration not stated)	Dicer processing 3.21
COc1ccccc1C1C2=C(CC(C)(C)CC2=O)Nc2[nH]c(=O)[nH]c(=O)c21 (configuration not stated)	none
c1ccc2c(c1)nc1n2CN(CCCN2CCOCC2)CN1	none
COC(=O)c1sc(NC(=O)CSc2nnc3cc(C)c4ccccc4n23)c(C(=O)OC)c1C	none
CCOC(=O)c1c(N)oc2c(-c3ccc(C)c(C)c3)c3c(C(=O)OCC)c(N)oc3cc12	Dicer processing 4.99
O=C1CCCC(O)=C1N=Nc1cc(C(F)(F)F)ccc1OCC(F)(F)F	none
c1ccc(OCc2nnc3sc(-c4cccnc4)nn23)cc1	none
C=CCNc1nc2c(c(=O)[nH]c(=O)n2C)n1CC	Dicer processing 3.2
CCCCn1c(CSCc2ccc(Cl)cc2)cn(-c2nnc(C(C)(C)C)s2)c1=O	none
COc1ccccc1-c1nc(S(=O)(=O)c2ccc(Br)cc2)c(N2CCOCC2)o1	none
CCOC(=O)C1=C(C)Nc2nnnn2C1c1ccccn1 (configuration not stated)	none
CCc1ccc(C)nc1NC(=O)c1snnc1C	none
COc1ccc(C)cc1NC(c1ccccn1)c1ccc2cccnc2c1O (configuration not stated)	none
Cc1c(C#N)c(-n2cccc2)n(CC2CC2)c1C	none
CCOC(=O)CN(C(=O)COc1nc(-c2ccccc2)cc(C)c1C#N)c1ccc(C)cc1	none
N#Cc1cnn(-c2ccc(Cl)cc2Cl)c1N	none
CN(C)c1ccc(/C=N/NC(=O)N/N=C/c2ccc(N(C)C)cc2)cc1	none
c1ccc(N2CCN(c3nc4ccccc4[nH]3)CC2)nc1	Dicer processing 3.48
O=C(O)C1CC(=O)N(C2Cc3ccccc3C2)C1 (configuration not stated)	none
O=C(Nc1ccc2ccccc2n1)c1cccs1	none
O=C(COC(=O)c1ccc2cc(OC(=O)c3ccc(Cl)cc3)ccc2c1)c1ccc(Cl)cc1	none
Cc1onc(-c2c(Cl)cccc2Cl)c1NC(=O)Oc1ccc(F)cc1Cl	none
CSC(N)=Nc1csc(C(F)(F)F)c1-c1ccccc1	none
Cc1nn(-c2ccccc2)c(C)c1C(=O)O	Dicer processing 8.4
CC1=C(C#N)C(c2ccc3c(c2)CCC(C)(C)O3)C2=C(CCCC2=O)N1 (configuration not stated)	none
CN(C)/C=C/c1nnnn1-c1ccc2ccccc2c1	none
CC(C)(C)C(=O)NC(=S)Nc1ccc(C(F)(F)F)cc1	none
Cc1ccc(/C(O)=C2/C(=O)C(=O)N(CCN(C)C)C23C(=O)N(C)c2ccccc23)cc1 (configuration not stated)	none
O=C1N(CN2CCCCC2)c2ccc(Br)cc2C12OCCO2	none
Cc1ccc(-c2nc(NC(=O)COc3ccc(Cl)cc3Cl)sc2C)cc1Cl	none
Oc1ccccc1-c1nc(/C=C/c2cccs2)nn1-c1ccccc1	none
O=C(ON(C(=O)c1ccc(F)cc1)C1C2CC3CC(C2)CC1C3)c1ccc(F)cc1 (configuration not stated)	none
COC(=O)C1OC=C(C)C2CN3CCC4c5ccccc5NC4CC3CC21 (configuration not stated)	none
COc1ccc(CCN2C(=O)CSC2=Nc2ccc(Cl)cc2C)cc1OC	none
Cc1cc(NS(=O)(=O)c2ccc(NS(=O)(=O)c3cc(Cl)c(Cl)cc3Cl)cc2)no1	none
CNc1ccc(CSc2ccc(C(F)(F)F)cn2)cc1C(F)(F)F	none
O=C1c2ccccc2C(=O)C1c1ccc2ccccc2n1	none
CCOc1ccc(/C(O)=C2/C(=O)C(=O)N(CCN(C)C)C23C(=O)N(C)c2ccccc23)cc1 (configuration not stated)	none
COc1cccc2c1OC(C(C)C)N1N=C(c3cc(Cl)ccc3O)CC21 (configuration not stated)	none
CCOC(=O)c1c(N)oc2c(-c3ccc(C)cc3)c3c(C(=O)OCC)c(N)oc3cc12	none
c1ccc(-c2csc(NN=C3C4CC5CC(C4)CC3C5)n2)cc1	none
COc1ccccc1C1Nc2c(C)cccc2-c2cc(C)nn21 (configuration not stated)	Dicer processing 3.9
CN(C)/C=C/C(=O)c1ccc(C#N)cc1	none
CCCCN1CN=C(Nc2nc(C)c3cc(OCC)ccc3n2)NC1	none
N#Cc1c(S/C=C(\O)c2cc3ccccc3o2)nc2c(c1C(F)(F)F)CCCC2	none
CCOc1ccc(/C(O)=C2\C(=O)C(=O)N(c3nccs3)C2c2ccc(OC)c(OC)c2)cc1 (configuration not stated)	Dicer processing 3.6
Cc1cc2c(cc1C)CSC(c1ccccc1Cl)SC2	none
O=C1CC(c2ccccc2)CC2=C1C(c1ccsc1)Nc1ccccc1N2 (configuration not stated)	none
Oc1cccc(N2Cc3ccccc3C2)c1	Dicer processing 4.44
Cc1ccc(-n2cnc3cc(NCc4ccncc4)ccc32)cc1	none
CCOC(=O)N1CCN(c2ncc3c(n2)CC(c2ccc(OC)c(OC)c2)CC3=O)CC1 (configuration not stated)	Dicer processing 3.5
Cn1nc(C(C)(C)C)cc1NC(=O)Nc1cccc2ccccc12	none
CCOC(=O)N1CCN(C(=O)c2ccc([N+](=O)[O-])o2)CC1	Dicer processing 3.5
Fc1cccc(Cl)c1CSc1nncn1-c1ccc(OCc2ccccc2)cc1	none
N=c1c2cnn(-c3ccccc3)c2ncn1/N=C/c1ccc([N+](=O)[O-])cc1	none
N#CCC(=O)NNC(=S)Nc1ccc(F)cc1	Dicer processing 3.3
Cn1nc(-c2ccccc2)cc1NC(=O)Nc1ccc(F)cc1	Dicer processing 3.61
CCOc1ccc(/C(O)=C2/C(=O)C(=O)N(CCCN(C)C)C23C(=O)N(C)c2ccccc23)cc1 (configuration not stated)	Dicer processing 5
Cc1cc(C)c(S(=O)(=O)Nc2cccc(-c3cn4ccccc4n3)c2)c(C)c1	Dicer processing 3.72
CCOC(=O)/C(C#N)=C/Nc1nc2ccc(F)cc2s1	none
C=CCOc1ccc(C(=O)N(Cc2ccc(OC)c(OC)c2)C2CCS(=O)(=O)C2)cc1 (configuration not stated)	none
Cn1c(=O)c2c(c3ccccc31)OC(=O)CC2c1cccc(Br)c1 (configuration not stated)	none
